According to PubChem BioAssay (NCATS):
Inconclusive results are not listed. Entries that show only a call come without a potency. Active and inactive are the calls of the source. The call rests on the fitted dose curve; in most records, active means well fitted curve in the direction sought with a large enough effect; inconclusive means small, poorly fitted or top-dose-only effect, or another doubt; inactive means no such curve, though single readings can be large; an effect the other way counts as inactive or inconclusive.

Columns and labels:
[1] = qHTS of pediatric cancer cell lines to identify multiple opportunities for drug repurposing: Confirmatory screen for Rh30 cells (AID 1347126); further: nearly all actives have a fitted effect of over 55% in size
Method in brief: (§1)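 Viability after 48 h compound treatment at 37C, 500-1,000 cells/well, read as ATP luminescence with CellTiter-Glo. Primary screens used 11-point (MIPE, 0.78 nM-46 µM) or 8-point (NPC, 0.59 nM-46 µM) final concentrations; follow-up screens used 11-point dilutions.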

[2] = qHTS of pediatric cancer cell lines to identify multiple opportunities for drug repurposing: Confirmatory screen for Saos-2 cells (AID 1347127); further: nearly all actives have a fitted effect of over 60% in size
Method in brief: as §1

[3] = qHTS of pediatric cancer cell lines to identify multiple opportunities for drug repurposing: Confirmatory screen for OHS-50 cells (AID 1347128);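 further: compound exposure lasted 48 h at 37 degrees C; nearly all actives have a fitted effect of over 55% in size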
Method in brief: as §1

[4] = qHTS of pediatric cancer cell lines to identify multiple opportunities for drug repurposing: Confirmatory screen for SK-N-SH cells (AID 1347129);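 further: cells exposed to compound for 48 h before viability read; nearly all actives have a fitted effect of over 60% in size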
Method in brief: as §1

[5] = system: Zika virus NS2B-NS3 protease; assay: Primary screen GU AMC qHTS for Zika virus inhibitors (AID 1347154); further: nearly all actives have a fitted effect of over 70% in size
Method in brief: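 Unlinked Zika NS2B hydrophilic domain–NS3 protease complex at 25 nM in 10 mM Tris-HCl pH 8.0, 0.01% Tween 20, with an AMC peptide substrate. Fluorescence change (340/450 nm) over 15 min at room temperature, normalized to controls, fitted to 4-parameter Hill.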

[6] = molecular target: N-terminal Xaa-Pro-Lys N-methyltransferase 1 (Homo sapiens) (UniProt Q9BV86); assay: qHTS Assay for Inhibitors of N-terminal methyltransferase 1 (NTMT1): LOPAC validation of the NTMT1 SAHH-coupled ThioGlo3 Assay (AID 1347143);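 further: SAH from peptide methylation measured as thiol fluorescence via SAHH coupling and ThioGlo3; nearly all actives have a fitted effect of over 70% in size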
Chain of N-terminal Xaa-Pro-Lys N-methyltransferase 1 (Homo sapiens) (Q9BV86 whole entry, looked up): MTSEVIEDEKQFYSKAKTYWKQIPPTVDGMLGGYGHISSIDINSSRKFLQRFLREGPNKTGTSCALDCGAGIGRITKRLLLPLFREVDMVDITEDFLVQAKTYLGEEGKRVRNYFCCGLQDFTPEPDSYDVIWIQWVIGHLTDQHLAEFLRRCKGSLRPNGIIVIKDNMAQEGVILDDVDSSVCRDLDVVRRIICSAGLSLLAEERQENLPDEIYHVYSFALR
Method in brief: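 Recombinant human NTMT1 (125nM) was pre-incubated 1 min at room temperature with compounds over a concentration range, then a mix of 100uM SAM, 10uM SAHH and 15uM ThioGlo3 (concentrations in added reagent) was added. ThioGlo3 fluorescence (ex 340/em 450nm) after 30 min was normalized to the initial reading.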

[7] = molecular target: Furin (Homo sapiens) (UniProt P09958); assay: Furin counterscreen qHTS for Zika virus inhibitors (AID 1347149); further: nearly all actives have a fitted effect of over 70% in size
Chain of Furin (Homo sapiens) (P09958 whole entry, looked up): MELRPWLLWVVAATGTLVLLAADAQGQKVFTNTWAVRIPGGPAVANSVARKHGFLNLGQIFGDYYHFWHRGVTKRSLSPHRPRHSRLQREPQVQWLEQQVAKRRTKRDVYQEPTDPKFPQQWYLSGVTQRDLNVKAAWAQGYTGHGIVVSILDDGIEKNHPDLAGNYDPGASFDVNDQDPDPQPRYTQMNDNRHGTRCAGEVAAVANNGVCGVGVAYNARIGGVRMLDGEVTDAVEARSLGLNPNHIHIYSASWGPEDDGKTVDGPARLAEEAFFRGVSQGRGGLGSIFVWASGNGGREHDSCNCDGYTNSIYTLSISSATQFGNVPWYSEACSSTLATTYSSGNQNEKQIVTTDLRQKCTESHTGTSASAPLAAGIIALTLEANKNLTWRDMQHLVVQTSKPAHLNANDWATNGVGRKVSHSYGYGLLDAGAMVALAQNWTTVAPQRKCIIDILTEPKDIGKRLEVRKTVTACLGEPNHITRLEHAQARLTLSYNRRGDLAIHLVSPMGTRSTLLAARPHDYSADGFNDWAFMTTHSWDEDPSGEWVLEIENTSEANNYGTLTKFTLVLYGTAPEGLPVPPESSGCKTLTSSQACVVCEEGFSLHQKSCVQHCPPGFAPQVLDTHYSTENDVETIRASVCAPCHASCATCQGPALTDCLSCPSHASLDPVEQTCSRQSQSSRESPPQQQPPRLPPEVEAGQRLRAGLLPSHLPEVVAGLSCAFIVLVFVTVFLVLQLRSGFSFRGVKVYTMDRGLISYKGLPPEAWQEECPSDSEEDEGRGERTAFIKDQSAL
Method in brief: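 Fluorogenic cleavage of BOC-RVRR-AMC (2 microM final, Km ~15 µM) was monitored (ex 340, em 450 nm) at 37C after 15 min RT preincubation of 5 nM furin with compounds in HEPES pH 7.0 buffer with CaCl2 and Triton X-100. Percent inhibition was fitted to a 4-parameter Hill curve.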
Potency means the concentration at half of the fitted maximal effect.

SMILES	Potency [1]	Potency [2]	Potency [3]	Potency [4]	Potency [5]	Potency [6]	Potency [7]
CC(=O)[O][Hg][c]1ccccc1	1.31 µM (active)	1.17 µM (active)	5850 nM (active)	2.64 µM (active)	inactive	–	–
COc1ccc2c(c1)CN(C)CC2c1ccc(Cl)c(Cl)c1 (stereo not drawn)	–	23.3 µM (active)	23300 nM (active)	–	inactive	–	–
CS(=O)(=O)c1ccc(C(=O)C2C(=O)CCCC2=O)c([N+](=O)[O-])c1	inactive	inactive	inactive	inactive	–	–	–
Cc1ccccc1-n1c(Cn2ncc3c(N)ncnc32)nc2cccc(C)c2c1=O	inactive	–	23300 nM (active)	inactive	inactive	–	–
CC[C@@H]1[C@@H](C)O[C@@](O)([C@@H](C)[C@H](O)[C@H](C)[C@H]2OC(=O)C=CC=C[C@@H](C)[C@@H]([C@@H](C)[C@@H](O)[C@H](C)[C@@]3(O)C[C@H](O[C@H]4C[C@H](O)[C@H](O)[C@H](C)O4)[C@H](CC)[C@@H](C)O3)OC(=O)C=CC=C[C@@H]2C)C[C@H]1O[C@H]1C[C@H](O)[C@H](O)[C@H](C)O1	–	inactive	inactive	–	inactive	–	–
O=c1[nH]c2ccc(Cl)cc2c(N[C@@H]2CN3CCC2CC3)c1-c1nc2ccccc2[nH]1	5.22 µM (active)	1.31 µM (active)	657 nM (active)	5.26 µM (active)	inactive	–	–
CC(C)(O)C=CC(=O)[C@](C)(O)[C@H]1[C@H](O)C[C@]2(C)[C@@H]3CC=C4[C@@H](C=C(O)C(=O)C4(C)C)[C@]3(C)C(=O)C[C@@]12C	0.827 µM (active)	0.147 µM (active)	1470 nM (active)	0.264 µM (active)	inactive	–	–
CCCN1CCO[C@@H]2c3cc(O)ccc3OC[C@@H]21	8.27 µM (active)	–	–	inactive	inactive	–	–
CC[C@@]1(O)C(=O)OCc2c1cc1n(c2=O)Cc2cc3ccccc3nc2-1	0.737 µM (active)	0.104 µM (active)	147 nM (active)	2.09 µM (active)	2.12 µM (active)	3.55 µM (active)	–
C[C@@]12OC(=O)[C@]1([C@@H](O)[C@@H]1C=CCCC1)NC(=O)[C@H]2CCCl	–	1.17 µM (active)	–	2.35 µM (active)	inactive	–	–
C[C@H]1CCCC=CC2C[C@H](O)C[C@@H]2[C@H](O)C=CC(=O)O1 (stereo partly drawn)	3.69 µM (active)	–	46.5 nM (active)	0.132 µM (active)	inactive	–	–
O=C(O)COc1nc(Cl)c(Cl)cc1Cl	inactive	–	inactive	inactive	inactive	–	–
O=C(O)CCCOc1ccc(Cl)cc1Cl	inactive	inactive	inactive	inactive	inactive	–	–
COC1=CC(C)=C[C@@H](C)[C@@H](O)[C@@H](C)CC(C)=CC=C[C@H](OC)[C@H]([C@@H](C)[C@@H](O)[C@H](C)[C@@]2(O)C[C@@H](O)[C@H](C)[C@@H](C(C)C)O2)OC1=O	10.4 µM (active)	–	–	inactive	inactive	–	–
CC=C(C)C(=O)N[C@@H](c1ccccc1)[C@@H](O)C(=O)O[C@H]1C[C@@]2(O)[C@@H](OC(=O)c3ccccc3)[C@@H]3[C@]4(OC(C)=O)CO[C@@H]4C[C@H](O)[C@@]3(C)C(=O)[C@H](OC(C)=O)C(=C1C)C2(C)C	–	0.0414 µM (active)	41.4 nM (active)	–	inactive	–	–
COc1cc([C@@H]2c3cc4c(cc3[C@@H](O)C3COC(=O)C32)OCO4)cc(OC)c1O (stereo partly drawn)	inactive	inactive	inactive	inactive	inactive	–	–
CC(=Cc1csc(C)n1)[C@@H]1C[C@H]2O[C@]2(C)CCC[C@H](C)[C@@H](O)[C@@H](C)C(=O)C(C)(C)[C@@H](O)CC(=O)O1	inactive	0.0131 µM (active)	13.1 nM (active)	–	inactive	–	–
COc1cc2cc(c1Cl)N(C)C(=O)C[C@H](OC(=O)C(C)C)[C@]1(C)O[C@H]1[C@H](C)[C@@H]1C[C@@](O)(NC(=O)O1)[C@H](OC)C=CC=C(C)C2	inactive	26.1 µM (active)	11.7 nM (active)	–	inactive	–	–
CC(C)N[C@@H]1CCn2c(=O)[nH]c3cccc(c32)[C@@H]1O	inactive	inactive	inactive	inactive	inactive	–	–
CCC(=O)OC1CCC2C3CCC4=CC(=O)CC[C@@]4(C)C3CC[C@]12C (stereo partly drawn)	inactive	inactive	inactive	inactive	inactive	–	–
O=C1C(I)=CC(=C(c2cc(I)c(O)c(I)c2)c2ccccc2C(=O)O)C=C1I	–	inactive	inactive	inactive	12.8 µM (active)	–	18.7 µM (active)
